A selection: hits, their analogues and other compounds. The true share with any hit is near 12%.
Shiga inhibitor = A qHTS for Small Molecule Inhibitors of Shiga Toxin; actives 9.2% (n = 290,000); Vero cells, Shiga toxin protein synthesis inhibition reporter; inhibition, % at 38.7 µM; AID 2315, 2010; in the data active = inhibition mostly above about 28%, no sharp cut-off; inactive = mostly below about 43%; also: 0% is about no effect
FMDV antiviral = High Throughput Screening for Foot and Mouth Disease Virus Antivirals; FMDV antiviral cell-based qHTS; Potency, µM (doses to about 57.9 µM), without a hit: at the highest dose activity change, negative = inhibition, usual class: inhibitors; actives 1.2% (n = 410,000); calls by dose curve; tested in HEK293T cells; also: read-out not given here; potency is read from the fitted curve at half-maximal effect; % is scaled to controls: 0 for no effect and ±100 for the full control effect; nearly all actives have a fitted effect of over 45% in size
Sm TGR block = qHTS Assay for the Inhibitors of Schistosoma Mansoni Peroxiredoxins; Schistosoma mansoni thioredoxin glutathione reductase (TGR), Q962Y6; purified TGR, DTNB reduction, TNB absorbance 405 nm; Potency, µM (titrated, usually from 114 µM), inactives show at the top dose activity change, negative = inhibition, usual class: inhibitors; actives 3% (n = 360,000); AID 485364, 2010; active = well fitted inhibition curve with a large enough effect; inconclusive = small, poorly fitted or top-dose-only effect; inactive = no such curve, though single readings can be large or run the other way; also: potency is read from the fitted curve at half-maximal effect; % is scaled to controls: 0 for no effect and ±100 for the full control effect; nearly all actives have a fitted effect of over 60% in size
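Kinetic colorimetric format: TGR-catalysed, NADPH-driven DTNB reduction monitored via TNB absorbance. Enzyme dispensed at 20 nM; compound exposure 15 min at room temperature before reaction start.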
CHX counter = Cycloheximide Counterscreen for Small Molecule Inhibitors of Shiga Toxin; cell reporter, cycloheximide protein synthesis inhibition counterscreen; max response, %; actives 12% (n = 300,000); AID 2314, 2010; in the data active = max response mostly above about 13%, no sharp cut-off; inactive = mostly below about 14%; also: read at 38.3 µM for the half of the compounds with a filed dose; 0% is about no effect
Starred values were filed as active, the others as inactive; u = inconclusive; x = not tested or not shown.

SMILES | Shiga inhibitor | FMDV antiviral | Sm TGR block | CHX counter
COC(=O)c1cccc(-n2c(CCC(=O)O)ccc2-c2cccs2)c1 | 49.3* | -11.7% | 3.55µM* | 19.4*
COc1cccc(NC(=O)c2cccc(OC)c2OC)c1 | 125.1* | 56.3% | 1.9% | 69.8*
O=C1c2cccc3c(N4CCCCC4)ccc(c23)C(=O)N1c1ccc(O)cc1 | 49.5 | 11.6% | 6.5% | 18.4*
Cc1ccc(NC(=O)c2cc(N3C(=O)C=CC3=O)ccc2Cl)cc1C | -3.8 | -7.3% | 0.794µM* | 7.1
Cc1cc(C)c(C#N)c(SCC(=O)Nc2nonc2N)n1 | 72.3* | 51.4% | 17.9% | 29.1*
COc1ccc(NC(=O)C#Cc2ccccc2)cc1OC | 38.6 | 12.2% | -33.5% | 12.5*
COc1ccc(Nc2oc(-c3ccc(COc4cccc(C)c4)o3)nc2C#N)cc1 | x | 0.0% | -2.8% | x
Cc1nc2ccc(C(=O)OCc3nnc(-c4ccc(Br)cc4)o3)cc2nc1C | -13.5 | -6.8% | -5.2% | -3.5
Cc1cn(C2CC3OCC(NC(=O)C(NC(=O)OC(C)(C)C)C(C)OCc4ccccc4)C3O2)c(=O)[nH]c1=O (stereo not given) | -3.3 | x | x | -1.8
COc1ccc(OCC(=O)Nc2cccc(-c3nc4ccccc4[nH]3)c2)cc1 | 19.9 | u | 15.7% | 13.7*
Cc1ccc(SCC(=O)Nc2ccc(-c3nnc(-c4ccco4)o3)cc2)cc1 | 43.2* | 16.2% | 1.0% | 16.2*
O=C(OCCN1CCCCC1)c1ccc(O)cc1 | 19.0 | 7.1% | 9.2% | 22.7*
CC(C)CNC(=O)c1ccc(Cl)c(NC(=O)COc2ccccc2)c1 | -1.1 | x | 0.7% | -1.5
CCOC(=O)C1CCN(C(=O)Cn2c(=O)oc3cc(S(=O)(=O)N4CCC(C)CC4)ccc32)CC1 | x | -22.9% | -5.7% | x
CC(=O)CSc1ncnc2sc3c(c12)CCC3 | 33.0 | -12.8% | 9.1% | 5.0
COc1cccc(-c2ccc(SCc3ccccn3)nn2)c1 | 77.3* | 20.2% | -0.3% | 41.9*
CCOc1ccc(CN2CCSCC2)cc1 | 3.0 | -9.0% | 11.5% | 1.3
CCCOc1c(Cl)cc(C(=O)N(Cc2cccc(OC)c2)C2CCS(=O)(=O)C2)cc1Cl (stereo not given) | x | -22.0% | 8.2% | x
Cc1ccc2nc(N3CCN(c4cccc(C(F)(F)F)c4)CC3)c3nnnn3c2c1 | x | -22.8% | 1.4% | x
O=C(c1cc(-c2cccc(Cl)c2)on1)N1CCN(c2ccccc2)CC1 | 24.3 | 17.2% | -6.0% | 15.3
CCCCN(C)CCCNC(=O)Cn1ncc2c3ccccc3n(Cc3cccc(Cl)c3)c2c1=O | x | 0.0% | -30.1% | x
c1ccc(CCc2nc(-c3cccnc3)no2)cc1 | 52.6* | 41.6% | 4.7% | 22.5*
CCOC(=O)[C@]12Cc3cc(OC)ccc3[C@H]1N(Cc1ccccc1)C(=O)c1cc(F)c(F)cc12 | x | -18.1% | x | x
O=C(Nc1cnc2ccccc2c1)c1ccco1 | 67.5* | -20.9% | 0.0% | 32.6*
COc1ccc(/C=C2\CCCc3c2nc2ccccc2c3C(=O)O)cc1OC | -11.5 | x | 20µM* | -2.1
SMILES | Shiga inhibitor | FMDV antiviral | Sm TGR block | CHX counter
CCN(CC)CCN1C(=O)C(=O)/C(=C(/O)c2c(C)[nH]c(C(=O)OC)c2C)C1c1ccc(C)o1 (stereo not given) | 2.6 | -6.8% | 20µM* | 15.6
COc1ccc2cc(-c3nc4ccc(C(=O)O)cc4[nH]3)c(=O)oc2c1 | x | 1µM* | -7.7% | x
COc1ccc(CNC(=O)c2ccc3c(c2)CCN3S(=O)(=O)c2ccc(C)cc2)cc1 | x | -20.7% | 3.4% | x
CCCC[C@@H](NC(=O)[C@@H](Cc1cn(C(=O)OC)c2ccccc12)NC(=O)[C@H](CC(C)(C)C)NC(=O)N1[C@H](C)CCC[C@@H]1C)C(=O)O | -6.7 | x | x | 5.1
COc1ccc(-n2cnc3cc(NS(=O)(=O)c4ccccc4)ccc32)cc1 | 36.8* | x | -13.1% | 20.9*
CCNc1oc(COc2cccc(C)c2)nc1C#N | 47.5 | 63.6% | -3.3% | 23.0*
CCOC(=O)C1CCN(CC(=O)c2c(C)[nH]c3cc(C)ccc23)CC1 | 3.1 | -14.3% | 30.9% | -4.9
O=C(N/N=C/c1cc([N+](=O)[O-])ccc1O)c1cccc(N2CCCC2=O)c1 | -4.4 | 11.5% | 1.9% | -3.2
CCOC(=O)Nc1ccc(NCc2ccc(F)cc2)nc1N | x | 0.0% | 3.16µM* | x
CN1CCN(C(c2ccccc2Cl)c2sc3nc(-c4ccco4)nn3c2O)CC1 (stereo not given) | x | -10.0% | 20.1% | x
CC(NC(=O)CSc1n[nH]c(-c2ccccc2Cl)n1)c1nc2ccccc2n1C (stereo not given) | x | -16.6% | -0.3% | x
CSCC(=O)NC1CCCc2c1cnn2-c1cc(F)cc(F)c1 (stereo not given) | 13.8 | 38.7% | -4.6% | 14.0*
COCCCNC(=S)NC(=O)c1ccc(C)cc1 | 123.0* | -8.8% | -25.7% | 77.7*
COc1ccc(C(=O)Nc2cc(C(C)=O)c(/C=C/N(C)C)oc2=O)cc1 | 41.3 | 0.2% | -5.7% | 12.3

Screening data (PubChem BioAssay)
